# Test results taken from publication PMC7862700, “An all-to-all approach to the identification of sequence-specific readers for epigenetic DNA modifications on cytosine”.
# Assays:
# Test in all cases: DAPPL (digital affinity profiling via proximity ligation, sequencing); 10 mM Tris-HCl pH 7.5, 50 mM NaCl, 1 mM DTT, 4% glycerol, room temperature, 30 min; GST-TFs on glutathione beads, 16-mer random dsDNA library, 0.1% formaldehyde crosslink after washing; high values mean tight binding
# FLI1 = molecular target: T1, FLI1 (Homo sapiens, UniProt Q01543 1-452); conditions: protein: recombinant; tags: N-terminal GST; dsDNA, one strand shown
# T1 sequence: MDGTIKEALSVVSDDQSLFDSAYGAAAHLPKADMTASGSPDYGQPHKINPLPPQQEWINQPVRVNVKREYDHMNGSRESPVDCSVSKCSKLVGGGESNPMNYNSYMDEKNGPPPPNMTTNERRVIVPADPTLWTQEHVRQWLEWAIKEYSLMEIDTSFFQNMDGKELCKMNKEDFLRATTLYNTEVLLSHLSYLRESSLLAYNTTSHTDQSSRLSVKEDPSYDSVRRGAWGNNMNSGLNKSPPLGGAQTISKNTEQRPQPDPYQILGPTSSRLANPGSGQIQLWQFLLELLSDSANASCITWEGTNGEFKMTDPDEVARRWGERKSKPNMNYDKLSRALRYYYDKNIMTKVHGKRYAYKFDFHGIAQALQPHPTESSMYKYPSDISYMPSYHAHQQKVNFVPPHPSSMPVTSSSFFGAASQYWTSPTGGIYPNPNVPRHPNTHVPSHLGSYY
# In short: (§1)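 A tag-only sample was pooled with DNA-barcoded human transcription factors that had been expressed in yeast as GST fusions and captured on glutathione beads. The pools were incubated for 30 min at room temperature with 200 nmole of a random double-stranded 16-mer DNA library in Tris/NaCl/DTT/glycerol buffer, then washed, crosslinked with 0.1% formaldehyde, proximity-ligated (BsaI/T4 ligase, 1 h, 37 °C), PCR-amplified and sequenced on an Illumina NextSeq500. Binding signal is each hexamer's read frequency for a factor divided by its frequency for the tag-only sample.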
# ELK1 = molecular target: T2, ELK1 (Homo sapiens, UniProt P19419 1-428); conditions: protein: recombinant; tags: N-terminal GST; dsDNA, one strand shown
# T2 sequence: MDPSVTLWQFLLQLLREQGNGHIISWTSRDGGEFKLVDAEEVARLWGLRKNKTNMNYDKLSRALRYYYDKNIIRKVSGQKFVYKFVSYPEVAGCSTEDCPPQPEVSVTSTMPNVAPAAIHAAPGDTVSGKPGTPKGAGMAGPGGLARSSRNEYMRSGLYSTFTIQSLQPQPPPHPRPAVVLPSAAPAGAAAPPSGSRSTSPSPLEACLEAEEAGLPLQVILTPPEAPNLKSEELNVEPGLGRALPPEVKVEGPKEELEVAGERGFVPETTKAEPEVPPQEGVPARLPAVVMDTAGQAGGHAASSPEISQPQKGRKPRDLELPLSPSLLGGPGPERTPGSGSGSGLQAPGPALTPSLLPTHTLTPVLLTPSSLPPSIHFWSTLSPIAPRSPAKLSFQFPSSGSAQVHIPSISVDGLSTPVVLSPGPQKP
# In short: as §1
# GABPA = molecular target: T3, GABPA (Homo sapiens, UniProt Q06546 1-454); conditions: protein: recombinant; tags: N-terminal GST; dsDNA, one strand shown
# T3 sequence: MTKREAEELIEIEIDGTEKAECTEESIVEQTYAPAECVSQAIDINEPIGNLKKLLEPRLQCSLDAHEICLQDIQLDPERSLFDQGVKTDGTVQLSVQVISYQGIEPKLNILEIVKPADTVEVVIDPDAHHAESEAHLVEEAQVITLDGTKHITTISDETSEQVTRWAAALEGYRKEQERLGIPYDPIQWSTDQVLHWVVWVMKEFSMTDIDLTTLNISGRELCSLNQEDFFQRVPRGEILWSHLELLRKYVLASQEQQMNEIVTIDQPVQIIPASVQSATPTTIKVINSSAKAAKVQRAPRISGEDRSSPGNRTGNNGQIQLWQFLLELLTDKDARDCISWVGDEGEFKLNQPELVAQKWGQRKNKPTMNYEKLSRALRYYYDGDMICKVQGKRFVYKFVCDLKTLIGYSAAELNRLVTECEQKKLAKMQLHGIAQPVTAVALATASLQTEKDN
# In short: as §1
# ERG = molecular target: T4, ERG (Homo sapiens, UniProt P11308 1-479); conditions: protein: recombinant; tags: N-terminal GST; dsDNA, one strand shown
# T4 sequence: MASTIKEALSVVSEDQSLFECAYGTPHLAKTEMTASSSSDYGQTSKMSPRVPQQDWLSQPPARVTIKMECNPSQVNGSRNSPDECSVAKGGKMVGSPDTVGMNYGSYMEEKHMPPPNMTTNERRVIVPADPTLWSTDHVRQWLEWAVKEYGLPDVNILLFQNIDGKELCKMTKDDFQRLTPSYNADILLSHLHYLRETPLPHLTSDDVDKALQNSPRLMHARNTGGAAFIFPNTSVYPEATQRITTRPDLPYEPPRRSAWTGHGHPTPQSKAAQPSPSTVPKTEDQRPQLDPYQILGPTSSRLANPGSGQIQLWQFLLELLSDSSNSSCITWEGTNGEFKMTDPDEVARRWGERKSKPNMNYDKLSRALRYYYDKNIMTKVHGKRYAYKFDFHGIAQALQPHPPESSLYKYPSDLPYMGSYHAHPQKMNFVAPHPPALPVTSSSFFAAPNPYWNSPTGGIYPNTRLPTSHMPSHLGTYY
# In short: as §1
# ELF1 = ELF1 (Homo sapiens, UniProt P32519 1-619); conditions: protein: recombinant; tags: N-terminal GST; dsDNA, one strand shown
# ELF1, sequence (P32519 whole entry): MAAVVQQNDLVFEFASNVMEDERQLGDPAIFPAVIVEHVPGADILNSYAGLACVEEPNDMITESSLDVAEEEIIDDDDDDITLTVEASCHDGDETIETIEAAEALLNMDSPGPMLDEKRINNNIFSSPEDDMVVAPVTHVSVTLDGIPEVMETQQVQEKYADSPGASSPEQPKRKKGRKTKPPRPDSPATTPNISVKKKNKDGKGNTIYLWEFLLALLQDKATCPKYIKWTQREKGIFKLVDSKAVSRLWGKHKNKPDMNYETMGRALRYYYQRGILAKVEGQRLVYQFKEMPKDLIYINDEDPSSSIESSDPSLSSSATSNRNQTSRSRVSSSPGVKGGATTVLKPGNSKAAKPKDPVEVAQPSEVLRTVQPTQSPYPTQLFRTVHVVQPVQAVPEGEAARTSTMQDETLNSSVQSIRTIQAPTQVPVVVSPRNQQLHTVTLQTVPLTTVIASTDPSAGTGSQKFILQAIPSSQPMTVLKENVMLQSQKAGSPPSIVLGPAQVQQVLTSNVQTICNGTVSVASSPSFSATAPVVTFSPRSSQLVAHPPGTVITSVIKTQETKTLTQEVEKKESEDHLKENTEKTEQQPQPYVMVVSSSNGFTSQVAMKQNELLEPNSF
# In short: as §1
# EHF = molecular target: T5, EHF (Homo sapiens, UniProt Q9NZC4 1-300); conditions: protein: recombinant; tags: N-terminal GST; dsDNA, one strand shown
# T5 sequence: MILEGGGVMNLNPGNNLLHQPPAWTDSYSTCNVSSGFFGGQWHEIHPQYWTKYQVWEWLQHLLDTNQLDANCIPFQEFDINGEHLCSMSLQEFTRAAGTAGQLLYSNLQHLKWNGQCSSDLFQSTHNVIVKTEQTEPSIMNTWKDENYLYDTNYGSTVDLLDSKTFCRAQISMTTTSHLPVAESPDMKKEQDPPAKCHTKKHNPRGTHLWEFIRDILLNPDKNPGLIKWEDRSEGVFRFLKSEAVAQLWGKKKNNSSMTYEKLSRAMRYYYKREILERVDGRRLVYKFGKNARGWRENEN
# In short: as §1
# SPI1 = SPI1 (Homo sapiens, UniProt P17947 1-270); conditions: protein: recombinant; tags: N-terminal GST; dsDNA, one strand shown
# In short: as §1
# SPIB = SPIB (Homo sapiens, UniProt Q01892 1-262); conditions: protein: recombinant; tags: N-terminal GST; dsDNA, one strand shown
# SPIB, sequence (Q01892 whole entry): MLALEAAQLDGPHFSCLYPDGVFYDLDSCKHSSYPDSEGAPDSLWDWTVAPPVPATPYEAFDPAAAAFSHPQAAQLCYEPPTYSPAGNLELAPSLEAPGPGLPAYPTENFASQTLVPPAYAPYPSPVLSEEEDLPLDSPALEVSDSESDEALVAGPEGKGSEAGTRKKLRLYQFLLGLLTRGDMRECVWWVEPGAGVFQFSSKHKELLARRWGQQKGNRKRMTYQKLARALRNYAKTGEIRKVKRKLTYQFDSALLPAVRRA
# In short: as §1
# ELK3 = molecular target: T6, ELK3 (Homo sapiens, UniProt P41970 1-407); conditions: protein: recombinant; tags: N-terminal GST; dsDNA, one strand shown
# T6 sequence: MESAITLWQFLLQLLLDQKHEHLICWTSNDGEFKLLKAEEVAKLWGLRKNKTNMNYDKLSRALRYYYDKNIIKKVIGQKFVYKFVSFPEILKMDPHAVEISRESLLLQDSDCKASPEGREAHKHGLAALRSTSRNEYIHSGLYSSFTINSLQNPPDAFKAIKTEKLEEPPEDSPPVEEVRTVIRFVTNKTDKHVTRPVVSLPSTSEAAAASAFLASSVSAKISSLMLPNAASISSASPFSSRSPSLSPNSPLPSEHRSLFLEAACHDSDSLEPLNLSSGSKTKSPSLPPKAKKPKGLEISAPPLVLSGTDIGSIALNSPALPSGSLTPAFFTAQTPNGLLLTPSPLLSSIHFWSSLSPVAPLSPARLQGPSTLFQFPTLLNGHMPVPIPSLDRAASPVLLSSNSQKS
# In short: as §1
# FEV = molecular target: T7, FEV (Homo sapiens, UniProt Q99581 1-238); conditions: protein: recombinant; tags: N-terminal GST; dsDNA, one strand shown
# T7 sequence: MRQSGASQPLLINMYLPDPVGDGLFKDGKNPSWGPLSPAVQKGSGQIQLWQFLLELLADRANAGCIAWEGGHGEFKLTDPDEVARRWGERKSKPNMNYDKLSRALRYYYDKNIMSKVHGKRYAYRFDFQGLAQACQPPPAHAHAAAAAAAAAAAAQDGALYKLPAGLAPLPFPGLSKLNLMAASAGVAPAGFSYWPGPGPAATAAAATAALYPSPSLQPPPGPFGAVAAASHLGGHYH
# In short: as §1
# ETV5 = ETV5 (Homo sapiens, UniProt P41161 1-510); conditions: protein: recombinant; tags: N-terminal GST; dsDNA, one strand shown
# ETV5, sequence (P41161 whole entry): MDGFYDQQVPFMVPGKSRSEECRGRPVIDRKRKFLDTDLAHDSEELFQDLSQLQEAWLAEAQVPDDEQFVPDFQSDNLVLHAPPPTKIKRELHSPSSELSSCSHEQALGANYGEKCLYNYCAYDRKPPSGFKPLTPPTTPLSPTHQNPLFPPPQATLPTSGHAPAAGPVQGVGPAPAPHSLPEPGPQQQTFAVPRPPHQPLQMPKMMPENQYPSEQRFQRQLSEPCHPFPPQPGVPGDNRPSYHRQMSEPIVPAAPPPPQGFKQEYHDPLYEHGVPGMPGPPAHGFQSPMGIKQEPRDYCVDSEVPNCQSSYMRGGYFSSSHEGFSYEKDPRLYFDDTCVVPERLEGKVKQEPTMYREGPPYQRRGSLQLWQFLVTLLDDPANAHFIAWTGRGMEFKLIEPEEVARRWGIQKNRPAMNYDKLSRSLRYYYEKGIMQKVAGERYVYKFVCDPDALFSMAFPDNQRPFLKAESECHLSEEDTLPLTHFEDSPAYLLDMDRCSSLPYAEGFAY
# In short: as §1
# HSF1 = HSF1 (Homo sapiens, UniProt Q00613 1-529); conditions: protein: recombinant; tags: N-terminal GST; chain copies: 3; dsDNA, one strand shown
# HSF1, sequence (Q00613 whole entry): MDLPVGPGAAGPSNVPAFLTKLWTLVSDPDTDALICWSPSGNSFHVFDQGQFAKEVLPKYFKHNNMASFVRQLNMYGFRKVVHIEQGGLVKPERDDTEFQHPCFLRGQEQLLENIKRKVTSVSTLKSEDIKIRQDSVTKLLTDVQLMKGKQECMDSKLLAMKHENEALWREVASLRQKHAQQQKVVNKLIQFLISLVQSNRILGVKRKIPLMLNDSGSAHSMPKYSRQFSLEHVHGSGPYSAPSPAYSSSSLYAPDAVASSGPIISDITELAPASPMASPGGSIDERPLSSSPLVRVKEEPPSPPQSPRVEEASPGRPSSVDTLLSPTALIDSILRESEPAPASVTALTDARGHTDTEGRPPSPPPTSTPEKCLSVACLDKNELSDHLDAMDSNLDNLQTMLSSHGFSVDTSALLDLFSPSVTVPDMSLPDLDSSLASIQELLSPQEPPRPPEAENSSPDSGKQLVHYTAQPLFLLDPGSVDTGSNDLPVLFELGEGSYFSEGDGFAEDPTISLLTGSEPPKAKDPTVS
# In short: as §1
# SPIC = molecular target: T8, SPIC (Homo sapiens, UniProt Q8N5J4 1-248); conditions: protein: recombinant; tags: N-terminal GST; dsDNA, one strand shown
# T8 sequence: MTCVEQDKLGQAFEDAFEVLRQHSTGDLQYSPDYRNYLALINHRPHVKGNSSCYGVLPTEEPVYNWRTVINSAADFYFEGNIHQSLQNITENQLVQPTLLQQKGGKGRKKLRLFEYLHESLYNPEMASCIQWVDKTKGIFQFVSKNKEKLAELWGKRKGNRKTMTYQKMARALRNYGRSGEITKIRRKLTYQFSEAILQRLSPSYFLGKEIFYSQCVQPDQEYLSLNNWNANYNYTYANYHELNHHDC
# In short: as §1
# ELF4 = ELF4 (Homo sapiens, UniProt Q99607 1-663); conditions: protein: recombinant; tags: N-terminal GST; dsDNA, one strand shown
# ELF4, sequence (Q99607 whole entry): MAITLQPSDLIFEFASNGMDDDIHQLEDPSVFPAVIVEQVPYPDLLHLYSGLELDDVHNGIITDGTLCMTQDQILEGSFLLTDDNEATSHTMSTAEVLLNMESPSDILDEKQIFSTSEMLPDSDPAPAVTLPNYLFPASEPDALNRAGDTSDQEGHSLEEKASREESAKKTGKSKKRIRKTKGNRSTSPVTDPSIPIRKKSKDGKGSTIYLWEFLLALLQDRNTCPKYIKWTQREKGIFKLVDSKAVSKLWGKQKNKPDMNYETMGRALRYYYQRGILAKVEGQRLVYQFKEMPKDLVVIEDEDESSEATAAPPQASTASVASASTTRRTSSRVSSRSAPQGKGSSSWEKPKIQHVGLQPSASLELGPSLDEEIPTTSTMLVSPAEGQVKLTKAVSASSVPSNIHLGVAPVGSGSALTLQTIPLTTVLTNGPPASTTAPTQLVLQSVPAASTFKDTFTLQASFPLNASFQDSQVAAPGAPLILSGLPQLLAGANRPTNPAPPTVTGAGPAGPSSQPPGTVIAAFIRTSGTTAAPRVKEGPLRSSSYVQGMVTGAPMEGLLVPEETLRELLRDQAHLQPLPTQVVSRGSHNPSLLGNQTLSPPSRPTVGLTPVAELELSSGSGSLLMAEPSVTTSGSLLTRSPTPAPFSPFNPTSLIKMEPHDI
# In short: as §1
# ELK4 = molecular target: T9, ELK4 (Homo sapiens, UniProt P28324-2 1-405); conditions: protein: recombinant; tags: N-terminal GST; dsDNA, one strand shown
# T9 sequence: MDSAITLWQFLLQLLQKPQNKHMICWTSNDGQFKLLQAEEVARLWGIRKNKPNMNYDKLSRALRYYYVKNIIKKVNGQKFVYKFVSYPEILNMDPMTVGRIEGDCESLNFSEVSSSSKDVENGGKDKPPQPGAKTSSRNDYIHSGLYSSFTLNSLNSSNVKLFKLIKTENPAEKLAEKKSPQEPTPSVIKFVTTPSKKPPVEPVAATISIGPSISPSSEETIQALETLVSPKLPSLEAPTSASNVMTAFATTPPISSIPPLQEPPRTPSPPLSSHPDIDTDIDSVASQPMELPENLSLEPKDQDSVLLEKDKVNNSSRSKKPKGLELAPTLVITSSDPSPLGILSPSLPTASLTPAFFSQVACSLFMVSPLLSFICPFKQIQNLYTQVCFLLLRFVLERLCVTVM
# In short: as §1
# ETV2 = molecular target: T10, ETV2 (Homo sapiens, UniProt O00321 1-342); conditions: protein: recombinant; tags: N-terminal GST; dsDNA, one strand shown
# T10 sequence: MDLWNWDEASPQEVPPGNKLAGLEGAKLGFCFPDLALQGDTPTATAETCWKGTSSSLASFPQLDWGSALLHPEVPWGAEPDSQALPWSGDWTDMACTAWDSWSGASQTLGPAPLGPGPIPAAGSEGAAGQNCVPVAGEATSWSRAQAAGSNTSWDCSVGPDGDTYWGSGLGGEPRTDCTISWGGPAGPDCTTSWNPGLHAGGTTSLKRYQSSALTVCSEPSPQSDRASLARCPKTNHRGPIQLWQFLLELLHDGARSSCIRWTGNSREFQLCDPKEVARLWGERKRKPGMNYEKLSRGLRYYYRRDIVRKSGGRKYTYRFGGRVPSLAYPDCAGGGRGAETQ
# In short: as §1
# ELF3 = molecular target: T11, ELF3 (Homo sapiens, UniProt P78545 1-371); conditions: protein: recombinant; tags: N-terminal GST; dsDNA, one strand shown
# T11 sequence: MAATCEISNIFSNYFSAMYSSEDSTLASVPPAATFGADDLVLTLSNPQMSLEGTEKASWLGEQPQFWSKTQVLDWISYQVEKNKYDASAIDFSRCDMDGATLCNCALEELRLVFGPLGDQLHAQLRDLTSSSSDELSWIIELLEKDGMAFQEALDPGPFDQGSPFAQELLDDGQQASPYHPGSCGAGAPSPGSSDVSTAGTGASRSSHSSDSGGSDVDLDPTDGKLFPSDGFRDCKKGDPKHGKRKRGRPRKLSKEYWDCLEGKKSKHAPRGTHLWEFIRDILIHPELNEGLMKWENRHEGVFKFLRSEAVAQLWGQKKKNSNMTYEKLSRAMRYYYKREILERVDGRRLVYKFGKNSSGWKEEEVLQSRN
# In short: as §1
# CRX = CRX (Homo sapiens, UniProt O43186 1-299); conditions: protein: recombinant; tags: N-terminal GST; dsDNA, one strand shown
# CRX, sequence (O43186 whole entry): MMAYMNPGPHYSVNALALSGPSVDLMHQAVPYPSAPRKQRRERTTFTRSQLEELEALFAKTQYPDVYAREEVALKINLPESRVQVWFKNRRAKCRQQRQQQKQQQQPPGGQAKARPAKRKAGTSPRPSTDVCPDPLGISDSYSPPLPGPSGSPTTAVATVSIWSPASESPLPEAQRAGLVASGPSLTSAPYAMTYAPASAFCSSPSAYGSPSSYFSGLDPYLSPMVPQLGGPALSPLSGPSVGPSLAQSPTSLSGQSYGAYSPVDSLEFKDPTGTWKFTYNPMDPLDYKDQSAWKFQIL
# In short: as §1
# ETV1 = ETV1 (Homo sapiens, UniProt P50549 1-477); conditions: protein: recombinant; tags: N-terminal GST; dsDNA, one strand shown
# ETV1, sequence (P50549 whole entry): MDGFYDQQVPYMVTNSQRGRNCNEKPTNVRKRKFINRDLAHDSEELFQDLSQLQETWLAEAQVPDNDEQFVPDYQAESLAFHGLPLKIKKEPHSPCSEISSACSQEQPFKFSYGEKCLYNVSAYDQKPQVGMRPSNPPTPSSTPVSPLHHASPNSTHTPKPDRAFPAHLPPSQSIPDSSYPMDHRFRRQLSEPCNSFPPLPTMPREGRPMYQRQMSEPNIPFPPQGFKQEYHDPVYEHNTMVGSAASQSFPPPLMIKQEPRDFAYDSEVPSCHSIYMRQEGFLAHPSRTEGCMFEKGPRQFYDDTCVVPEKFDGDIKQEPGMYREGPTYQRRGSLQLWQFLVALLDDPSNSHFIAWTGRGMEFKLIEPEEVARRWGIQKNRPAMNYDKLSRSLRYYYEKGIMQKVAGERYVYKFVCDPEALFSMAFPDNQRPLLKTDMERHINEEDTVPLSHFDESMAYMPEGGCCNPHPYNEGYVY
# In short: as §1
sequence,measurement,setting,value
TTGTGC,binding signal,FLI1,"1.28 fold enrichment (6-mer frequency, TF over GST control)"
same,binding signal,ELK1,"1.25 fold enrichment (6-mer frequency, TF over GST control)"
same,binding signal,GABPA,"1.27 fold enrichment (6-mer frequency, TF over GST control)"
same,binding signal,ERG,"1.23 fold enrichment (6-mer frequency, TF over GST control)"
same,binding signal,ELF1,"1.14 fold enrichment (6-mer frequency, TF over GST control)"
same,binding signal,EHF,"1.21 fold enrichment (6-mer frequency, TF over GST control)"
same,binding signal,SPI1,"1.18 fold enrichment (6-mer frequency, TF over GST control)"
same,binding signal,SPIB,"1.1 fold enrichment (6-mer frequency, TF over GST control)"
same,binding signal,ELK3,"1.21 fold enrichment (6-mer frequency, TF over GST control)"
same,binding signal,FEV,"1.18 fold enrichment (6-mer frequency, TF over GST control)"
same,binding signal,ETV5,"1.17 fold enrichment (6-mer frequency, TF over GST control)"
same,binding signal,HSF1,"1.07 fold enrichment (6-mer frequency, TF over GST control)"
same,binding signal,SPIC,"1.37 fold enrichment (6-mer frequency, TF over GST control)"
same,binding signal,ELF4,"1.13 fold enrichment (6-mer frequency, TF over GST control)"
same,binding signal,ELK4,"1.23 fold enrichment (6-mer frequency, TF over GST control)"
same,binding signal,ETV2,"1.23 fold enrichment (6-mer frequency, TF over GST control)"
same,binding signal,ELF3,"1.24 fold enrichment (6-mer frequency, TF over GST control)"
same,binding signal,CRX,"1.09 fold enrichment (6-mer frequency, TF over GST control)"
same,binding signal,ETV1,"1.09 fold enrichment (6-mer frequency, TF over GST control)"
